Active and inactive are the calls of the source. Rule for the calls: active = hit-call score of the fitted dose curve at least 0.9, where 1 is the maximum; inactive = score below 0.9.

Tumor necrosis factor (Homo sapiens), sequence (P01375 whole entry, looked up): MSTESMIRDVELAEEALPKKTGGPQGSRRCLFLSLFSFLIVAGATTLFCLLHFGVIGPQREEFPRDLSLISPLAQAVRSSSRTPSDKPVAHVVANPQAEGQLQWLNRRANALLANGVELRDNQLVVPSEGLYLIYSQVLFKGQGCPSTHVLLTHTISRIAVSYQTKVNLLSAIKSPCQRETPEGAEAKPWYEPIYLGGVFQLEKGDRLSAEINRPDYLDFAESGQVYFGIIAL

Read-out in this test: Tumor necrosis factor (Homo sapiens) (UniProt P01375)
Description: BSK_LPS_TNFa: BioMAP Diversity Plus: LPS Assay for Tumour Necrosis Factor alpha (TNFa) Biomarker Activity (AID 2283085). As to conditions: primary human HUVEC with PBMC; actives raise or lower the signal. The procedure: BSK_LPS is a cell-based, multiplexed-readout assay that uses umbilical vein endothelium and peripheral blood mononuclear cells, a human vascular primary cell co-culture, with measurements taken at 24 hours after chemical dosing in a 96-well plate.BSK_LPS_TNFa is an assay component measured in the BSK_LPS assay. It measures TNF-a antibody related to regulation of gene expression using ELISA technology.Data from the assay component BSK_LPS_TNFa was analyzed into 1 assay endpoint. This assay endpoint, BSK_LPS_TNFa, was analyzed with bidirectional fitting relative to DMSO as the negative control and baseline of activity. Using a type of binding reporter, gain or loss-of-signal activity can be used to understand changes in the signaling as they relate to the gene TNF. Furthermore, this assay endpoint can be referred to as a primary readout, because this assay has produced multiple assay endpoints where this one serves a signaling function. To generalize the intended target to other relatable targets, this assay endpoint is annotated to the cytokine intended target family, where the subfamily is inflammatory factor.
The levels of cell surface (or secreted, indicated by the prefix "s") biomarker endpoints were measured by ELISA. Overt cytotoxicity to cells in confluent adherent cultures (all systems other than the BT system) was assessed by measuring total protein levels using sulforhodamine B (SRB) staining in parallel cultures at the time of biomarker measurements, indicated as SRB endpoints. For proliferation assays for adherent cell types, individual cell types are cultured at sub-confluence and relative cell numbers quantified by SRB staining at time points optimized for each system (48 h: 3C and CASM3C systems; 72 h: BT and HDF3CGF systems; 96 h: SAg system). SRB was performed by staining cells with 0.1% SRB after fixation with 10% TCA and reading wells at 560 nm.Viability and proliferation of PBMC (T cells) was quantified by Alamar Blue reduction for the SAg and BT systems. For PBMC viability (referred to as PBMC Cytotoxicity within the assay endpoint names), cells were plated (75,000/well in a 96-well plate) and then chemical samples added for 1 h before addition of activators, SEB and TSST-1 (20 ng/mL final concentration each). Cells were incubated for 90 h. Then, Alamar Blue (20 uL/well) (Invitrogen, Cat DAL1100) was added for 6 h, and the plates were read with a fluorescence microplate reader at 546/580 nm (excitation/emission). For PBMC proliferation, cells were plated and activated as above but incubated for only 16 h prior to addition of Alamar Blue. Plates were read after 6 h.
On to `CN(C)C(=O)NC1(c2ccccc2)CCN(CCC[C@]2(c3ccc(Cl)c(Cl)c3)CCCN(C(=O)c3ccccc3)C2)CC1`, for which the result was inactive. As to `CC(C)COC(=O)CCCCC(=O)OCC(C)C`, the result was inactive. Still for that read-out and setting: the entry for `Nc1nc(=S)c2[nH]cnc2[nH]1` is “inactive”. Consider `CCCCCCC(C=O)=Cc1ccccc1`, for which the AC50 is 30.1 µM (active). In the case of `O=[Si]=O`, the outcome was inactive. In the case of `CCN(CC)CCOc1ccc(C(=C(Cl)c2ccccc2)c2ccccc2)cc1`, the AC50 is 11.8 µM (active). With `CC(=O)[C@@]1(O)CC[C@H]2[C@@H]3CCC4=CC(=O)CC[C@]4(C)[C@H]3CC[C@@]21C`, the result was inactive. `CC(C)(O)c1ccc(CNC(=O)c2cccnc2Oc2ccc(F)cc2)cc1`: the AC50 is 0.598 µM (active). `O=C(O)c1cccnc1`: the outcome was inactive. Regarding `CCCCCCCCCC[N+](C)(C)[O-]`, the result was inactive.

Consider `NC(=Nc1ccccc1)Nc1ccccc1`, for which the result was inactive. On to `C=CCCCCCCCCCCCC`, for which the result was inactive. On the same count and under the same terms, for `COc1ccc(C(=O)Nc2nc3ccccc3c(NCc3ccccc3)c2C#N)cc1` the value was “inactive”.

For `Nc1nc(Cl)nc2c1ncn2[C@H]1C[C@H](O)[C@@H](CO)O1`, the AC50 was 5.4 µM (active). Turning to `CC(=O)O[C@]1(C(C)=O)CC[C@H]2[C@@H]3C=C(Cl)C4=CC(=O)[C@@H]5C[C@@H]5[C@]4(C)[C@H]3CC[C@@]21C`, the outcome was inactive.

Turning to `Cc1cc(Cc2ccc(N)c(C)c2)ccc1N`, the result was inactive. Same read-out and setting: the entry for `O=C(NS(=O)(=O)/C=C/c1cccs1)c1ccc(F)cc1Br` is “inactive”. The same measure, in the same setting: for `CCC(C)N(C)C(=O)c1cc2ccccc2c(-c2ccccc2Cl)n1` (stereo not given) the value was “inactive”; for `O=C1c2c(O)cccc2Cc2cccc(O)c21`, “inactive”; for `COc1ccc(OC(F)(F)F)cc1CN[C@H]1CCCN[C@H]1c1ccccc1`, “inactive”. Turning to `O=C(O)c1[nH]n(-c2ccc(S(=O)(=O)O)cc2)c(=O)c1N=Nc1ccc(S(=O)(=O)O)cc1`, the outcome was inactive. Same read-out and setting: for `O=C(Oc1ccccc1)c1cccc(C(=O)Oc2ccccc2)c1` the value was “inactive”; for `CCCCC(CC)COC(=O)CCCCCCCC(=O)OCC(CC)CCCC` (stereo not given), “inactive”. Turning to `Cc1ccc(-c2cc(C(F)(F)F)nn2-c2ccc(S(N)(=O)=O)cc2)cc1`, the AC50 was 30.9 µM (active). With `CC(N)=O`, the outcome was inactive. Still for that read-out and setting: for `Cc1ccc(C(C)(C)C)c(O)c1` the value was “inactive”; for `NCCOCCOCCN`, “inactive”. Turning to `CCCCC(CC)COP(=O)(OCC(CC)CCCC)OCC(CC)CCCC` (stereo not given), the AC50 is 5.46 µM (active). Turning to `CC(C)c1cccc(C(C)C)c1NC(=O)NS(=O)(=O)c1cc(C(C)(C)O)co1`, the result was inactive. In the case of `Cc1c(C)c2c(c(C)c1O)CCC(C)(COc1ccc(CC3SC(=O)NC3=O)cc1)O2` (stereo not given), the half-maximal activity concentration (AC50) was 31.6 µM (active). On the same count and under the same terms, for `OCC(CO)n1cnc(-c2ccc(F)cc2)c1-c1ccnc(Oc2ccccc2)n1` the value was 0.416 µM (active); for `Oc1ccc(O)cc1`, 28.9 µM (active). The same measure, in the same setting: for `C=CCc1ccc(OC)c(OC)c1` the value was 11 µM (active).

As for `O=C(O)CC(O)(CC(=O)O)C(=O)O`, the outcome was inactive. Same read-out and setting: for `CC1(C)C(=O)NC(=O)N1CO` the value was “inactive”; for `CCCC(=O)O`, “inactive”. `CC(=O)OC1CC(C)OC(C)O1` (stereo not given): the outcome was inactive. Still for that read-out and setting: the entry for `CC(=O)OCC(COC(C)=O)OC(C)=O` is “inactive”; for `O=C(O)CN(CC(=O)O)CC(=O)O` it is “inactive”.

For the molecule `O=Cc1ccccc1C=O`, the AC50 is 1.53 µM (active).

Source of the values: PubChem BioAssay (EPA / NIEHS).
